Consider four compounds from PubChem BioAssay.

Active and inactive are the calls of the source. Unless noted, the rule behind the calls is not given here.

In test [1] the test system is Wnt5a (protein binding on small-molecule microarray). In words: small molecules binding Wnt5a protein – biophysical, small-molecule microarray, 635/667 nm fluorescence, primary screen (AID 1142).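 Note: fluorescence read at 667 nm with signal to noise per printed feature.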 As to conditions: 635 nm fluorescence, higher = more signal.
A short description of test [2]: ATP-based viability of Huh7 replicon cells – cell-based, CellTiter-Glo luminescence, basal, 48 h, cytotoxicity control for HCV replication inhibitor project, primary screen (AID 1143).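 Note: Huh7 hepatoma cells carrying a hepatitis C replication reporter with no stimulus; test concentration not given here.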 As to conditions: higher = more signal, called active from +8 up or from −8 down.
Test [3] is described as follows: Pseudomonas biofilm growth suppression – PAO1 strain, BacTiter-Glo luminescence, LB-PBS, primary screen (AID 1144). The settings on record: P. aeruginosa PAO1 biofilm, 12 h, higher = more signal.
Test [4] in a line: basal CRE-LacZ reporter activity in PC12 – cell-based, unstimulated, primary screen (AID 1145). As to conditions: no forskolin, luminescence, 4.5 h, higher = more signal, called active from +8 up or from −8 down.
Test [5] is described as follows: forskolin-driven CRE-LacZ activity in PC12 – cell-based, CRE-LacZ reporter, forskolin-stimulated, primary screen (AID 1146).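 Note: PC12 cells with 6xCRE LacZ reporter stimulated by forskolin 10 µM; beta-galactosidase reporter signal reflecting CREB driven transcription.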 As to conditions: luminescence, 4.5 h, higher = more signal, called active from +8 up or from −8 down.
Test [6] deals with Streptavidin (Streptomyces avidinii) (UniProt P22629). In words: compounds binding control protein streptavidin – biophysical, small-molecule microarray, 635/667 nm fluorescence, artefact control for SMM compound annotation, primary screen (AID 1147).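 Note: signal reflects streptavidin binding to arrayed compounds as a control protein.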 As to conditions: higher = more signal.
Streptavidin (Streptomyces avidinii), sequence (P22629 whole entry, looked up): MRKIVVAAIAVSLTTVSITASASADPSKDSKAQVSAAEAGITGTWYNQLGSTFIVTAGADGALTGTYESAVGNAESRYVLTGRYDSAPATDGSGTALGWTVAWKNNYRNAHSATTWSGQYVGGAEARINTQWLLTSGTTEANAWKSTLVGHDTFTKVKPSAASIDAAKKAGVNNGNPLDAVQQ
Test [7] in a line: probe aInhba binding on compound microarray – biochemical, small-molecule microarray, 635/667 nm fluorescence, primary screen (AID 1148).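 Note: score merges 667nm spot fluorescence with signal-to-noise for antibody binding to printed compounds.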 The settings on record: higher = more signal.
Test [8] addresses Torsin-1A (Homo sapiens) (UniProt O14656). In words: TOR1A wild-type binding on microarray – cell lysate, small-molecule microarray, lysate, 635/667 nm, primary screen (AID 1149). As to conditions: COS7 hTOR1A-WT lysate, 635 nm fluorescence, higher = more signal.
For test [9] the target is unchanged. Description: torsin A mutant lysate binding on microarrays – cell lysate, small-molecule microarray, COS7 lysate, 635/667 nm fluorescence, primary screen (AID 1150).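 Note: score pools 667 nm emission and signal to noise measuring lysate protein binding.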 The settings on record: COS7 hTOR1A mutant lysate, 635 nm fluorescence, higher = more signal.
Test [10] relates to Sonic hedgehog protein (Shh). Description: Sonic hedgehog microarray binding compounds – biochemical, small-molecule microarray, 635/667 nm fluorescence, primary screen (AID 1151).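 Note: Shh protein binding to compounds spotted on small-molecule microarray slides; score combines spot fluorescence intensity with signal-to-noise across triplicate slides.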 As to conditions: 635 nm fluorescence, higher = more signal.
A short description of test [11]: optical density shifts of acrAB sulA E. coli – strain DRC41, OD650, 48 h, E. coli filamentation inducer project, primary screen (AID 1152).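 Note: E. coli MC1000 strain DRC41 lacking acrAB efflux pump and sulA.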 The settings on record: higher = more signal, called active from +8 up or from −8 down.
Test [12] can be described thus: probe aLefty1 binding on compound microarray – biochemical, small-molecule microarray, 635/667 nm fluorescence, primary screen (AID 1153).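 Note: score merges spot fluorescence with signal-to-noise ratio from the scanned slide images.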 As to conditions: higher = more signal.
The nature of test [13]: plasmodial surface anion channel blockers, osmotic lysis – cell-based, P. falciparum Indochina, OD700, 1 h, primary screen (AID 1154). The settings on record: P. falciparum Indochina infected RBC osmotic lysis, higher = more signal, called active from +8 up or from −8 down.
Test [14] in a line: plasmodial surface anion channel blockers, osmotic lysis – cell-based, P. falciparum Indochina, OD700, 2 h, primary screen (AID 1155).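 Note: lysis reports solute entry through the parasite surface anion channel PSAC.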 The settings on record: P. falciparum Indochina infected erythrocytes, higher = more signal, called active from +8 up or from −8 down.
The nature of test [15]: changes in parasitized red cell lysis, either direction – P. falciparum Indochina, OD700, 3 h, PSAC antagonist project, primary screen (AID 1156). The settings on record: P. falciparum-infected erythrocytes, osmotic lysis, higher = more signal, called active from +8 up or from −8 down.
The nature of test [16]: plasmodial surface anion channel blockers, osmotic lysis – cell-based, P. falciparum Indochina, OD700, 18 h, primary screen (AID 1157). As to conditions: P. falciparum Indochina infected erythrocytes, osmotic lysis OD700, 18 h; higher = more signal, called active from +8 up or from −8 down.
The nature of test [17]: S6 kinase pathway phospho-S6 level changes – cell-based, A549, cytoblot, luminescence, serum-stimulated, primary screen (AID 1158).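 Note: serum-stimulated A549 lung adenocarcinoma cells; signal is phosphorylated S6 detected by cytoblot immunostaining with HRP secondary.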 The settings on record: 5 h, higher = more signal.
Test [18] addresses NADPH oxidase 2 (Homo sapiens) (UniProt P04839). In words: compounds shifting NOX2 Amplex Red fluorescence – cell-based, HEK293-NOX2, PMA-stimulated, NOX inhibitor project, primary screen (AID 1159). Note: test concentration not given here. As to conditions: 45 min, higher = more signal, called active from +8 up or from −8 down.
Test [19] concerns the target NADPH oxidase 4 (Homo sapiens) (UniProt Q9NPH5). Description: compounds shifting NOX4 Amplex Red fluorescence – cell-based, HEK293-NOX4, tetracycline-induced, NOX inhibitor project, primary screen (AID 1160). The settings on record: HEK293-NOX4, Amplex Red H2O2 fluorescence, 45 min; higher = more signal, called active from +8 up or from −8 down.
Test [20] addresses NADPH oxidase 5 (Homo sapiens) (UniProt Q96PH1). Description: compounds shifting NOX5 Amplex Red fluorescence – cell-based, HEK293-NOX5, NOX inhibitor project, primary screen (AID 1161). As to conditions: HEK293-NOX5, ionomycin, 45 min, higher = more signal.

NADPH oxidase 5 (Homo sapiens), sequence (Q96PH1 whole entry, looked up): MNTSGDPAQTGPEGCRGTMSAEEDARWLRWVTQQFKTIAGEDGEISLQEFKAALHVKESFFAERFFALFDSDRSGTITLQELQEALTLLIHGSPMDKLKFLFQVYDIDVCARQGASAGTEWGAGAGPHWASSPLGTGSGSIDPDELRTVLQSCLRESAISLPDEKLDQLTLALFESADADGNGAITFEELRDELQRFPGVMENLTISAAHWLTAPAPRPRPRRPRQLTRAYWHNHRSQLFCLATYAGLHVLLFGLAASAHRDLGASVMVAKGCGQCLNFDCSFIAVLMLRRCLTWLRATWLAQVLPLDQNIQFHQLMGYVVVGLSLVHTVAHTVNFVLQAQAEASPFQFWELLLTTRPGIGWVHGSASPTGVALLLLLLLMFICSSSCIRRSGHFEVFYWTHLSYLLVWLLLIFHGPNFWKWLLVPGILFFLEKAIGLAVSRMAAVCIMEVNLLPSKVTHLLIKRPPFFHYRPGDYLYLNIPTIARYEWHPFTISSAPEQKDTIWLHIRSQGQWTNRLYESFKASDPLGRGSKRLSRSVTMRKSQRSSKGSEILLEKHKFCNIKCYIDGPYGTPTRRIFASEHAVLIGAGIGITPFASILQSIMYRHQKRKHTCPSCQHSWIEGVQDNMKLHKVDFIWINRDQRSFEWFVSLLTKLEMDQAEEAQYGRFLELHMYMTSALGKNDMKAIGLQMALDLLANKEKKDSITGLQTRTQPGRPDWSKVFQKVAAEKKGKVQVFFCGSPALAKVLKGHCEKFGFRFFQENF
NADPH oxidase 4 (Homo sapiens), sequence (Q9NPH5 whole entry, looked up): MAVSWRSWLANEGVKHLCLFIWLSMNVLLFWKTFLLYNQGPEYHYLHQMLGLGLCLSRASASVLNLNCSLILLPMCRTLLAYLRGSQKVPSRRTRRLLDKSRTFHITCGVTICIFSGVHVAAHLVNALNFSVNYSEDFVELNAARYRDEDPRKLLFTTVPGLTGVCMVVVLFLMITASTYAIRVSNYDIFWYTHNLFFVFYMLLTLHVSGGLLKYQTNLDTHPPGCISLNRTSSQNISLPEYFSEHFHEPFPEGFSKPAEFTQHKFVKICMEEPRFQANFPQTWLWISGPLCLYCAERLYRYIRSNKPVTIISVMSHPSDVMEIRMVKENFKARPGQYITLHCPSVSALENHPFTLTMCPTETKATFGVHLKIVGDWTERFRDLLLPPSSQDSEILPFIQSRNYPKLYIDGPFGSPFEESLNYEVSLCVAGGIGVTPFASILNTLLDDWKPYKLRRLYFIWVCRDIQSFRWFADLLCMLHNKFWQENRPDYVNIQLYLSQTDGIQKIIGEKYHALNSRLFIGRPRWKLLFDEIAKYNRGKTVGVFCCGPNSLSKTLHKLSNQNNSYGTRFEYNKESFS
Torsin-1A (Homo sapiens), sequence (O14656 whole entry, looked up): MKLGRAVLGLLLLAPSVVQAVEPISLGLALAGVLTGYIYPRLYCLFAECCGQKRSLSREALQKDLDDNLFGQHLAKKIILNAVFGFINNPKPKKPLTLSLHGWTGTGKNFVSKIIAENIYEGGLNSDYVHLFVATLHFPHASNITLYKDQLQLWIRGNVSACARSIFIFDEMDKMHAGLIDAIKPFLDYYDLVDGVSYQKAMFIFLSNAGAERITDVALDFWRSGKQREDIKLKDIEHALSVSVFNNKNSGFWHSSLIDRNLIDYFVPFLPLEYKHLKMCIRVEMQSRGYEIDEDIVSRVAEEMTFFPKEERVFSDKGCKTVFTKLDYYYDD
NADPH oxidase 2 (Homo sapiens), sequence (P04839 whole entry, looked up): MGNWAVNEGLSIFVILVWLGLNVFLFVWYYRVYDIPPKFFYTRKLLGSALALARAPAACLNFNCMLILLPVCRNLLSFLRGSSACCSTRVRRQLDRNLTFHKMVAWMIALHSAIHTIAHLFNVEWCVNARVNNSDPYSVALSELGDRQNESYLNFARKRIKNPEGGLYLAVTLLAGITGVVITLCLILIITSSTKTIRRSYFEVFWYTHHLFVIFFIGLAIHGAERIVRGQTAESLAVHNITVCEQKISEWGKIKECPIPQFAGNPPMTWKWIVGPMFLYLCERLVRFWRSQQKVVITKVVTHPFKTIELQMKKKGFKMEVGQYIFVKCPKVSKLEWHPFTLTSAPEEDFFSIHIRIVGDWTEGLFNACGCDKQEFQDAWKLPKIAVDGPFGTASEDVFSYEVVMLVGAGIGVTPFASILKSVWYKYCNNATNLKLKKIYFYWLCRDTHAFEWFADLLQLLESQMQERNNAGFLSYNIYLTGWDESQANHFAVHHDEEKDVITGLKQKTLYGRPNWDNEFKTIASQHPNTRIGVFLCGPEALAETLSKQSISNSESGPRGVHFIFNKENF

Take `COCOc1ccc(Br)cc1C(=O)C=Cc1ccc2c(c1)OCO2`: the composite z-score was -0.18 in test [1]; -0.0743 in test [6]; -0.182 in test [7]; 0.61 in the test with Torsin-1A (Homo sapiens) [8]; 0.281 in the test with Torsin-1A (Homo sapiens) [9]; 0.487 in test [10]. The composite z-score in [12] was -0.103. The z-score is -3.9 (inactive) in test [2]; -1.46 (inactive) in test [3]; 15.5 (active) in test [4]; 5.69 (inactive) in test [5]; 0.677 (inactive) in [11]; 8.25 (active) in [13]. The z-score was -0.0749 (inactive) in test [14]; 0.365 (inactive) in test [15]; -1.11 (inactive) in [16]; 0.835 in [17]; 0.187 (inactive) in test [18]; 0.138 (inactive) in test [19]. The z-score in [20] is -1.03.
Consider `CC(CCN1CCCCc2nc(C)c(C)cc21)=NO[C@@H](C)c1cc(-c2c(C)cc(C)cc2C)no1`, for which the composite z-score is -0.525 in [1]; -1.23 in [6]; -0.211 in test [7]; -1.18 with Torsin-1A (Homo sapiens) [8]; -0.956 in the test with Torsin-1A (Homo sapiens) [9]; -0.235 in test [10]. Moreover, in test [12], the composite z-score is -0.196. The z-score was -3.04 (inactive) in test [2]; -0.425 (inactive) in test [3]; 1.9 (inactive) in test [4]; 1.02 (inactive) in [5]; 0.393 (inactive) in test [11]; 3 (inactive) in test [13]. The z-score is 0.49 (inactive) in test [14]; 1.54 (inactive) in [15]; 0.588 (inactive) in [16]; 0.13 in test [17]; -1.79 (inactive) in [18]; -0.125 (inactive) in test [19]. Further, the z-score in [20] is -2.5.
Turning to `C#CCCCON=C1C[C@@H](O)[C@@H](O)[C@@H]2[C@@H]3C(=O)N(CC)C(=O)[C@@H]3CC[C@H]12`, the composite z-score in test [1] was 0.401; in test [6], 0.0761; in [7], -0.0986; in the test with Torsin-1A (Homo sapiens) [8] it was 0.259; with Torsin-1A (Homo sapiens) [9], 0.937; in [10], 0.275. Moreover, in test [12], the composite z-score is -0.0035. In addition, the z-score in test [2] was 0.0934 (inactive); in test [3], 0.203 (inactive); in test [4] it was 0.252 (inactive); in test [5], 0.0606 (inactive); in test [11], 0.135 (inactive); in test [13], 0.129 (inactive). For the same compound, the z-score in [14] is 0.238 (inactive); in [15], -0.0312 (inactive); in [16] it was 0.0581 (inactive); in [17] it was -0.403; in [18], -0.88 (inactive); in [19], -0.231 (inactive). The z-score in [20] came to 0.15.
In the case of `CCOC(=O)[C@H](CC(C)C)NC(=O)CCC1CC(OC(=O)NCCc2ccc(F)cc2)CC2(CCCC(COC(=O)NCc3cccc(C(F)(F)F)c3)O2)O1` (stereo not given in full), the composite z-score in test [1] is 0.0465; in test [6] it was 0.0808; in test [7], -0.0762; with Torsin-1A (Homo sapiens) [8] it was 0.0857; with Torsin-1A (Homo sapiens) [9], 0.147; in [10], 0.909. In test [12], this compound had a composite z-score of 0.0437. Also, the z-score in test [2] was 0.215 (inactive); in test [3], 0.074 (inactive); in [4] it was -0.437 (inactive); in [5], 0.257 (inactive); in [11] it was 0.265 (inactive); in test [13], 6.76 (inactive). Further, the z-score in [14] was 0.968 (inactive); in test [15], 0.0716 (inactive); in test [16], 0.127 (inactive); in test [17] it was -0.276; in [18], 0.61 (inactive); in [19], 0.703 (inactive). In addition, the z-score in [20] came out at 0.401.
